# According to PubChem BioAssay AID1159580 (chemical genetic matrix, 2015):
# About 2,000 (36%) of roughly 5,500 compounds were called active. About 18% were inconclusive and are not listed. The list shows a part of the results. Values without a mark were called inactive. Cut-off read from the data, not from the text of the source: active = normalized growth mostly below about 0.91 (no sharp cut-off); inconclusive = no clear call, values can overlap the other calls; inactive = mostly above about 0.92.
# Assay: chemical genetic growth profiling, strain panel (AID 1159580);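 note: tested at 20 µM; growth read once vehicle control cultures reached saturation at 30 °C; 1 = growth at the plate median or of vehicle wells; lower values mean less growth of the strain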
# Details: S. cerevisiae deletion strains, growth OD
smiles,measurement,setting,value
CCOC(=O)C1C(=O)C=C(c2cccs2)CC1c1ccc(OC)c(OC)c1Cl (stereo unspecified),normalized growth,"locus YAL013W, strain DEP1, active compounds read low",0.988
same,normalized growth,"locus YBR229C, strain ROT2, active compounds read low",0.991
same,normalized growth,"locus YDL101C, strain DUN1, active compounds read low",0.995
same,normalized growth,"locus YDL134C, strain PPH21, active compounds read low",0.989
same,normalized growth,"locus YDR150W, strain NUM1, active compounds read low",0.968
same,normalized growth,"locus YEL061C, strain CIN8, active compounds read low",1.01
same,normalized growth,"locus YGR078C, strain PAC10, active compounds read low",0.979
same,normalized growth,"locus YHR030C, strain SLT2, active compounds read low",0.874
same,normalized growth,"locus YHR087W, strain rtc3, active compounds read low",0.998
same,normalized growth,"locus YJR043C, strain POL32, active compounds read low",0.983
same,normalized growth,"locus YJR075W, strain HOC1, active compounds read low",0.974
same,normalized growth,"locus YLR039C, strain RIC1, active compounds read low",0.863
same,normalized growth,"locus YLR058C, strain SHM2 (second series), active compounds read low",0.992
same,normalized growth,"locus YLR085C, strain ARP6, active compounds read low",1
same,normalized growth,"locus YLR262C, strain YPT6, active compounds read low",0.796 (active)
same,normalized growth,"locus YML094W, strain GIM5, active compounds read low",1.03
same,normalized growth,"locus YMR219W, strain ESC1, active compounds read low",0.993
same,normalized growth,"locus YMR263W, strain SAP30, active compounds read low",1.01
same,normalized growth,"locus YNL153C, strain GIM3, active compounds read low",0.988
same,normalized growth,"locus YNL298W, strain CLA4 (second series), active compounds read low",0.976
same,normalized growth,"locus YNL322C, strain KRE1, active compounds read low",0.993
same,normalized growth,"locus YNR030W, strain Alg12, active compounds read low",0.968
same,normalized growth,"locus YOL006C, strain TOP1, active compounds read low",0.895
same,normalized growth,"locus YPL055C, strain LGE1, active compounds read low",1.04
same,normalized growth,"locus YPL241C, strain CIN2, active compounds read low",1.01
same,normalized growth,"locus YPR135W, strain CTF4, active compounds read low",0.843
